Experimental data taken from PubChem BioAssay (NCATS).
Results filed as inconclusive are left out. Activity calls are given as the source filed them. Unless noted, the call rests on the fitted dose curve; in most records, active means well fitted curve in the direction sought with a large enough effect; inconclusive means small, poorly fitted or top-dose-only effect, or another doubt; inactive means no such curve, though single readings can be large; an effect the other way counts as inactive or inconclusive.

Tests used:
[1] = AP1 Signaling Pathway (AID 357; active means well fitted curve in either direction with a large enough effect, not every such curve was filed as active;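 further: ME-180 reporter cells stimulated with EGF at its EC50 level; on the % scale 0 is the no-effect control and ±100 the full control effect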)
Method in brief: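 In this screen, ME-180 cells in Opti-MEM with 0.5% dialyzed FBS received EC50 EGF and compound titrations for 5 h. AP-1 reporter beta-lactamase was detected via CCF4 ratio, giving AC50 for positive and negative modulators.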

[2] = biological target: Cytochrome P450 1A2 (Homo sapiens) (UniProt P05177); test: p450-cyp1a2 (AID 410; calls by dose curve;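 further: -100% = full effect of reference inhibitor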)
Method in brief: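 Human CYP1A2 (20nM) demethylated Luciferin-ME at its Km (100uM) in 100mM KPO4. After 10 min compound preincubation, NADPH regeneration ran the reaction 60 min at room temperature. Luciferin was read by luminescence, normalized to 57 uM furafylline.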

[3] = NFAT Signaling Pathway (AID 444; active means well fitted curve in either direction with a large enough effect, not every such curve was filed as active;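 further: carbachol stimulus at about its EC50 of 1 µM final; on the % scale 0 is the no-effect control and ±100 the full control effect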); conditions: Jurkat NFAT-bla M1, carbachol, beta-lactamase ratio, 5 h; at 17.2 µM (top of the series) unless noted
Method in brief: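 Read-out: CCF4 FRET ratio (460 nm/530 nm) after 1 h RT dye loading, used for %activity and AC50 from titration series. Cells: Jurkat NFAT-β-lactamase/M1 line, treated with compound plus 1 uM carbachol for 5 h, 37 °C.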

[4] = Stat Signaling Pathway (AID 446; active means well fitted curve in either direction with a large enough effect, not every such curve was filed as active;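 further: ME-180 cervical cancer cells given 40 pM IL-6 alongside compound; SIE-controlled beta-lactamase reporter measured as 460/530 nm FRET emission ratio; on the % scale 0 is the no-effect control and ±100 the full control effect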)
Method in brief: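 Screening format detects activators and inhibitors alike: ME-180 SIE-bla cells stimulated at 40 pM IL-6 for 5 hrs with compound, then dual-emission beta-lactamase read at 405 nm excitation.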

[5] = biological target: Mitogen-activated protein kinase 10 (Mus musculus) (UniProt Q61831); test: JNK3 AlphaScreen Assay (AID 530; active means well fitted curve in either direction with a large enough effect, not every such curve was filed as active;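 further: kinase came from lysate of stimulated human HepG2 cells; signal reports phosphorylation of biotinylated GST-cJun 1-79 at Ser73 with 10 µM ATP; on the % scale 0 is the no-effect control and ±100 the full control effect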)
Method in brief: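 Room-temperature AlphaScreen kinase assay; pre-activated HepG2 lysate as JNK3 source, biotin-GST-cJun(1-79) substrate, 10 uM ATP, compound 15 min preincubation.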

[6] = biological target: 3',5'-cyclic-AMP phosphodiesterase 4B (Homo sapiens) (UniProt Q07343); test: qHTS Assay for Inhibitors of PDE-IV (AID 607; active means well fitted activation curve with a large enough effect in the main read-out, with a control signal flat, not every such curve was filed as active; further: % of control where 0% means no effect)
Method in brief: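 The readout is membrane depolarisation from a cAMP-sensing CNG channel, detected with a potential dye at ex 535/em 590. Cells were HEK293-derived (endogenous PDE-IV) at 1000 cells/well, titrated up to 22.9 uM final.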

[7] = biological target: Cytochrome P450 2C9 (Homo sapiens) (UniProt P11712); test: qHTS Assay for Inhibitors and Substrates of Cytochrome P450 2C9 (AID 883); further: on the % scale 0 is the no-effect control and ±100 the full control effect; nearly all actives have a fitted effect of over 60% in size
Method in brief: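 Inhibition of CYP2C9 is scored as loss of luminescence, with 57uM sulphaphenazole defining 100% inhibition. Substrate Luciferin-H is used at 100uM, equal to its KM; enzyme at 10nM in 25mM KPO4, 60 min at 37C with NADPH regeneration.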

[8] = biological target: Cytochrome P450 3A4 (Homo sapiens) (UniProt P08684); test: qHTS Assay for Inhibitors and Substrates of Cytochrome P450 3A4 (AID 884); further: on the % scale 0 is the no-effect control and ±100 the full control effect; nearly all actives have a fitted effect of over 50% in size
Method in brief: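 20 nM human CYP3A4 with 25 uM Luciferin-PPXE (at KM) in 200 mM KPO4, preincubated 10 min with compound; NADPH regeneration started a 60 min RT reaction. Luciferin detected by luminescence, normalized to 57 uM ketoconazole as full inhibition.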

[9] = biological target: Cytochrome P450 2D6 (Homo sapiens) (UniProt P10635); test: qHTS Assay for Inhibitors and Substrates of Cytochrome P450 2D6 (AID 891);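 further: luciferin methyl ether substrate demethylated by CYP2D6 with NADPH regeneration; on the % scale 0 is the no-effect control and ±100 the full control effect; nearly all actives have a fitted effect of over 60% in size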
Method in brief: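 Human CYP2D6 (5 nM) with 30 uM Luciferin-ME EGE (at Km) in 100 mM KPO4, compound preincubated 10 min, then NADPH regeneration system for 60 min at room temperature. Luciferin read by luminescence; normalized to 1.43 uM quinidine.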

[10] = biological target: Ubiquitin carboxyl-terminal hydrolase 1 (Homo sapiens) (UniProt O94782); test: Inhibitors of USP1/UAF1: Pilot qHTS (AID 504865);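 further: rhodamine fluorescence freed from ubiquitin-rhodamine substrate followed over time; top concentration of the series differs between compounds; on the % scale 0 is the no-effect control and ±100 the full control effect; nearly all actives have a fitted effect of over 35% in size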
Method in brief: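 Deubiquitinase activity followed as kinetic rhodamine fluorescence release from 150 nM Ub-Rho. 1 nM USP1/UAF1 with compound, after 15 min room-temperature preincubation, in HEPES pH 7.8 buffer containing TCEP, EDTA, BSA and Tween-20.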

[11] = biological target: Luciferin 4-monooxygenase (Photinus pyralis) (UniProt P08659); test: Biochemical firefly luciferase enzyme assay for NPC (AID 624030);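 further: purified P. pyralis luciferase at 10 nM with luciferin and ATP substrate; 0% = DMSO and -100% = full luciferase inhibition by PTC124 control; nearly all actives have a fitted effect of over 70% in size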
Method in brief: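 Direct inhibition of firefly luciferase enzyme (10 nM final, 50 mM Tris Acetate) assessed by luminescence within 5 minutes. Percent activity scaled between DMSO and PTC124 positive control, with concentration-effect curves classified by fit quality and response.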

[12] = S16 Schwann cell PMP22 intronic element firefly luciferase assay (AID 624032);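 further: plate controls were DMSO for no effect and PTC124 positive control mean for full effect; nearly all actives have a fitted effect of over 30% in size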
Method in brief: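 Luciferase reporter of PMP22 intronic-element expression in stably transfected S16 rat Schwann cells, read by ONE-Glo luminescence after 24 h compound exposure at 37 C. Activity scaled between DMSO (0%) and positive-control PTC124; concentration-effect curves quality-classified.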

[13] = S16 Schwann cell PMP22 intronic element beta-lactamase assay (AID 624044; calls by dose curve;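 further: 0% = DMSO and -100% = potassium clavulanate positive control; nearly all actives have a fitted effect of over 15% in size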)
Method in brief: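 Rat S16 Schwann cells with beta-Lac driven by a PMP22 intronic element, compound-treated 24 h at 37 °C. LiveBLAzer FRET B/G read: 460 nm normalized to potassium clavulanate vs DMSO; 535 nm FRET as viability; concentration-effect curves classified.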

[14] = qHTS profiling for inhibitors of Plasmodium falciparum proliferation (AID 504749);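 further: 0% = DMSO vehicle and full inhibition = artemisinin control; nearly all actives have a fitted effect of over 60% in size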; conditions: P. falciparum in erythrocytes, SYBR Green DNA, 72 h, at 12.8 µM (top of the series)
Method in brief: (§1)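 Three-day growth assay of blood-stage parasites in erythrocytes (0.3% parasitemia, 2.5% hematocrit) at 37 C, 5% CO2, quantified by SYBR Green DNA staining after overnight detergent lysis.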

3D7 = test: as above; conditions: P. falciparum in erythrocytes, SYBR Green DNA, 72 h; series mostly up to 12.8 µM
Method in brief: as §1

7G8 = test: as above; conditions: P. falciparum in erythrocytes, SYBR Green DNA, 72 h; series mostly up to 12.8 µM
Method in brief: as §1

AA1029 = test: as above; conditions: P. falciparum in erythrocytes, SYBR Green DNA, 72 h; series mostly up to 12.8 µM
Method in brief: as §1

AS120 = test: as above; conditions: P. falciparum in erythrocytes, SYBR Green DNA, 72 h; series mostly up to 12.8 µM
Method in brief: as §1

ATS189 = test: as above; conditions: P. falciparum in erythrocytes, SYBR Green DNA, 72 h; series mostly up to 12.8 µM
Method in brief: as §1

ATS95 = test: as above; conditions: P. falciparum in erythrocytes, SYBR Green DNA, 72 h; series mostly up to 12.8 µM
Method in brief: as §1

C2A = test: as above; conditions: P. falciparum in erythrocytes, SYBR Green DNA, 72 h; series mostly up to 12.8 µM
Method in brief: as §1

CP185 = test: as above; conditions: P. falciparum in erythrocytes, SYBR Green DNA, 72 h; series mostly up to 12.8 µM
Method in brief: as §1

CP191 = test: as above; conditions: P. falciparum in erythrocytes, SYBR Green DNA, 72 h; series mostly up to 12.8 µM
Method in brief: as §1

CP192 = test: as above; conditions: P. falciparum in erythrocytes, SYBR Green DNA, 72 h; series mostly up to 12.8 µM
Method in brief: as §1

CP194 = test: as above; conditions: P. falciparum in erythrocytes, SYBR Green DNA, 72 h; series mostly up to 12.8 µM
Method in brief: as §1

CP201 = test: as above; conditions: P. falciparum in erythrocytes, SYBR Green DNA, 72 h; series mostly up to 12.8 µM
Method in brief: as §1

CP203 = test: as above; conditions: P. falciparum in erythrocytes, SYBR Green DNA, 72 h; series mostly up to 12.8 µM
Method in brief: as §1

CP211 = test: as above; conditions: P. falciparum in erythrocytes, SYBR Green DNA, 72 h; series mostly up to 12.8 µM
Method in brief: as §1

CP215 = test: as above; conditions: P. falciparum in erythrocytes, SYBR Green DNA, 72 h; series mostly up to 12.8 µM
Method in brief: as §1

CP217 = test: as above; conditions: P. falciparum in erythrocytes, SYBR Green DNA, 72 h; series mostly up to 12.8 µM
Method in brief: as §1

CP237 = test: as above; conditions: P. falciparum in erythrocytes, SYBR Green DNA, 72 h; series mostly up to 12.8 µM
Method in brief: as §1

CP238 = test: as above; conditions: P. falciparum in erythrocytes, SYBR Green DNA, 72 h; series mostly up to 12.8 µM
Method in brief: as §1

CP247 = test: as above; conditions: P. falciparum in erythrocytes, SYBR Green DNA, 72 h; series mostly up to 12.8 µM
Method in brief: as §1

CP250 = test: as above; conditions: P. falciparum in erythrocytes, SYBR Green DNA, 72 h; series mostly up to 12.8 µM
Method in brief: as §1

CP252 = test: as above; conditions: P. falciparum in erythrocytes, SYBR Green DNA, 72 h; series mostly up to 12.8 µM
Method in brief: as §1

Sequence of Cytochrome P450 1A2 (Homo sapiens) (P05177 whole entry, looked up): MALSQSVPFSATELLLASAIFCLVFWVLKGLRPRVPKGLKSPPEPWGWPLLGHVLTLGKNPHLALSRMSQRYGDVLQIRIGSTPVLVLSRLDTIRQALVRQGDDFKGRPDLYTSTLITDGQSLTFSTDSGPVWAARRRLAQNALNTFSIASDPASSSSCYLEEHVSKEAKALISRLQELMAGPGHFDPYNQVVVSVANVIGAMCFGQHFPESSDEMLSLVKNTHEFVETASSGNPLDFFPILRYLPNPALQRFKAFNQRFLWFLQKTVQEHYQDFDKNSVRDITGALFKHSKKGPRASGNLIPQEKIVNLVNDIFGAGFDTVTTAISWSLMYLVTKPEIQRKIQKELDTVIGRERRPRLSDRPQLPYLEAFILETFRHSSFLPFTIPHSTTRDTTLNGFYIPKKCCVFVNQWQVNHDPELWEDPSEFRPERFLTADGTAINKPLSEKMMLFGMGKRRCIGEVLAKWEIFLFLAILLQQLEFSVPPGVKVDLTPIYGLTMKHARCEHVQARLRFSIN
Sequence of Cytochrome P450 2C9 (Homo sapiens) (P11712 whole entry, looked up): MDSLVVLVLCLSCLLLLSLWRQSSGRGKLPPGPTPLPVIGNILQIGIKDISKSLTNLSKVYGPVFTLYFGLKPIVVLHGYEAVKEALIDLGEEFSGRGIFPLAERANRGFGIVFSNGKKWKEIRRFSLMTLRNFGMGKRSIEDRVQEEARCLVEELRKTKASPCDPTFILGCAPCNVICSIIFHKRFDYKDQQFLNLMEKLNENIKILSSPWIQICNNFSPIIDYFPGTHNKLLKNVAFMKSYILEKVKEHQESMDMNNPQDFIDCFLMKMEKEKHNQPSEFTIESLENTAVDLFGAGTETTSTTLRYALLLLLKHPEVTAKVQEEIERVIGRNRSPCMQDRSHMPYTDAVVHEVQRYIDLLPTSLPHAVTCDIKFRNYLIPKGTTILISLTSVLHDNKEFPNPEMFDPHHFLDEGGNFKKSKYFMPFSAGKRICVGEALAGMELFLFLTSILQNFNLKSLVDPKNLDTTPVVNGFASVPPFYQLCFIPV
Sequence of Cytochrome P450 2D6 (Homo sapiens) (P10635 whole entry, looked up): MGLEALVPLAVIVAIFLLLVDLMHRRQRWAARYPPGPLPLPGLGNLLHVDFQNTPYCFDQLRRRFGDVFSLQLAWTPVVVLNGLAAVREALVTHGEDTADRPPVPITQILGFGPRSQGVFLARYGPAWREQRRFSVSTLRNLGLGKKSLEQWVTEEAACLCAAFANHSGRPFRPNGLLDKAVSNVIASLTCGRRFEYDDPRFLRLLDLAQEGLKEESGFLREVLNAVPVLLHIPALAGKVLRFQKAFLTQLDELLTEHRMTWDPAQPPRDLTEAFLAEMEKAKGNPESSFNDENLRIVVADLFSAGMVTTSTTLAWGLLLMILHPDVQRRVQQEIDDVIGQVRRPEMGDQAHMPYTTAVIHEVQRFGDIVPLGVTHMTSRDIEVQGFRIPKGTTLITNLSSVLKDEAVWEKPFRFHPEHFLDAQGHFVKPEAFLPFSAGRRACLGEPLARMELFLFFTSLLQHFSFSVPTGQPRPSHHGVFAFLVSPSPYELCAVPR
Sequence of Cytochrome P450 3A4 (Homo sapiens) (P08684 whole entry, looked up): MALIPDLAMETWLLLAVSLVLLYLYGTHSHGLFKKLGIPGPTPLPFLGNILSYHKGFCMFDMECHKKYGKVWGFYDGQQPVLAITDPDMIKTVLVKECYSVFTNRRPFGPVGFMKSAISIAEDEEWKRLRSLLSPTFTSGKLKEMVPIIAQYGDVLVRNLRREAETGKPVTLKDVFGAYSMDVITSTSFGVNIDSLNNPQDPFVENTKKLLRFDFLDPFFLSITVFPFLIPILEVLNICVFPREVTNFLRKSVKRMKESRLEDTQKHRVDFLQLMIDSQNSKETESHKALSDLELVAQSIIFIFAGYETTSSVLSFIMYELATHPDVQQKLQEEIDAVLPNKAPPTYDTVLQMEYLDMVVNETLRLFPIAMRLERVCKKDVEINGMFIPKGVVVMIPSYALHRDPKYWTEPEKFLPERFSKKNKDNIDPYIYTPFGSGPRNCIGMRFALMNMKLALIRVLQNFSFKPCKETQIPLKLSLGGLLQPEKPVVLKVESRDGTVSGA
Sequence of Ubiquitin carboxyl-terminal hydrolase 1 (Homo sapiens) (O94782 whole entry, looked up): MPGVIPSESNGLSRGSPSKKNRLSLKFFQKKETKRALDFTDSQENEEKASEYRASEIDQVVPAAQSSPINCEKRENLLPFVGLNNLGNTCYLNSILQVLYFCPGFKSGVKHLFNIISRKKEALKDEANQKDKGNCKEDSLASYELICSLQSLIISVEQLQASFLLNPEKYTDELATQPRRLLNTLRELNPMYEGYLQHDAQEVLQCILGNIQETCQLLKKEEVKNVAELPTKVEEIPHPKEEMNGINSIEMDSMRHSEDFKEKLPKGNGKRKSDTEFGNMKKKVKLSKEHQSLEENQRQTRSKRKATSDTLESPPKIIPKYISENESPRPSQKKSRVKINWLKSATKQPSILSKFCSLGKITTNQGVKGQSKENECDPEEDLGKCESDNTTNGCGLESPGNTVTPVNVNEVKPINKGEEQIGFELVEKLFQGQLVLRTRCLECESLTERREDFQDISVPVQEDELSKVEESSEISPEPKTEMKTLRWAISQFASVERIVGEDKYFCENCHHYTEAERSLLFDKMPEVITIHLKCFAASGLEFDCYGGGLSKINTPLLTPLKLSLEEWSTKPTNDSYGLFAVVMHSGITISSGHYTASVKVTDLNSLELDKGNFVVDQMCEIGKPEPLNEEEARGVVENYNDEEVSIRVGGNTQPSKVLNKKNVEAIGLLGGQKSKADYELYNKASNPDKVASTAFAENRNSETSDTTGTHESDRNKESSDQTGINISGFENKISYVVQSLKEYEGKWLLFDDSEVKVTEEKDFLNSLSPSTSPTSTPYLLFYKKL
Sequence of 3',5'-cyclic-AMP phosphodiesterase 4B (Homo sapiens) (Q07343 whole entry, looked up): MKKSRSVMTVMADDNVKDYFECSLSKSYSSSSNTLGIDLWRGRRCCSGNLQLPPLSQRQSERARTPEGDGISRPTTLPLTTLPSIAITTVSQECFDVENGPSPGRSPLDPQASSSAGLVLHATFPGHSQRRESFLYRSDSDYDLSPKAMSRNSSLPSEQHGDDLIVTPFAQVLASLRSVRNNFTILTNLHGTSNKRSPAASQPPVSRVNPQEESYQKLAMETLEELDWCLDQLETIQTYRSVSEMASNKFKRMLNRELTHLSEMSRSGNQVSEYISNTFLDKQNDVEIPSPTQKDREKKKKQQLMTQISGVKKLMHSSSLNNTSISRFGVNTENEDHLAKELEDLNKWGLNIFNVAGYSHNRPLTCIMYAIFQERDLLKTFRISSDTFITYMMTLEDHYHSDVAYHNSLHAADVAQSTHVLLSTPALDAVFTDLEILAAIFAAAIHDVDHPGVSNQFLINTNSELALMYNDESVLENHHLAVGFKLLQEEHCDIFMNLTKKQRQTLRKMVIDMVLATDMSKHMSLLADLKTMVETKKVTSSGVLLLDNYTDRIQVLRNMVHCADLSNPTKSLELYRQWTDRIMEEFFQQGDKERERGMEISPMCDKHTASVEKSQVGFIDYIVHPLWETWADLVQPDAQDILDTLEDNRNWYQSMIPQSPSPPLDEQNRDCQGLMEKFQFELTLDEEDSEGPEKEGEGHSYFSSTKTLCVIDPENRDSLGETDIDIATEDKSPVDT
Sequence of Luciferin 4-monooxygenase (Photinus pyralis) (P08659 whole entry, looked up): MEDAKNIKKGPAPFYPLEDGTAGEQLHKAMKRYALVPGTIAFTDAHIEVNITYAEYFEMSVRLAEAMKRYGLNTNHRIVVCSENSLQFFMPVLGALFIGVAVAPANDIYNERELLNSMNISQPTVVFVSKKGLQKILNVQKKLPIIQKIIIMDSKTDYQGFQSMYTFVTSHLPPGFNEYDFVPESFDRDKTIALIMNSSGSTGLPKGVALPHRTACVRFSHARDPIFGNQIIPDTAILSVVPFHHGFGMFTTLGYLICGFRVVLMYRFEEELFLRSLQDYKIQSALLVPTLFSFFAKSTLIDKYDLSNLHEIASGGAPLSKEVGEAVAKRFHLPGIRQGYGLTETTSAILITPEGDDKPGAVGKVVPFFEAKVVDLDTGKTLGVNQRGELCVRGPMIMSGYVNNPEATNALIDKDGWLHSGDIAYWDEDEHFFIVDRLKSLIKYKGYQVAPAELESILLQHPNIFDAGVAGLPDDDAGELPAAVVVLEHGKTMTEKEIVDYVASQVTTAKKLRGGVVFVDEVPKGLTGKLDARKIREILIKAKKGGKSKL

NC(=O)c1ccc[n+]([C@@H]2O[C@H](COP(=O)([O-])OP(=O)(O)OC[C@H]3O[C@@H](n4cnc5c(N)ncnc54)[C@@H](O)[C@@H]3O)[C@@H](O)[C@@H]2O)c1
inactive: outcome [1] | Potency [2] | activity change, negative = inhibition [3] 1.83% | outcome [4] | Potency [5] | outcome [6] | Potency [7] | Potency [8] | Potency [9] | Potency [10] | Potency [11] | Potency [12] | Potency [13] | activity, negative = inhibition ([14]; parasite line A) 0.56% | activity, negative = inhibition ([14]; parasite line B) 2.43% | Potency (3D7) | Potency (7G8) | Potency (AA1029) | Potency (AS120) | Potency (ATS189) | Potency (ATS95) | Potency (C2A) | Potency (CP185) | Potency (CP191) | Potency (CP192) | Potency (CP194) | Potency (CP201) | Potency (CP203) | Potency (CP211) | Potency (CP215) | Potency (CP217) | Potency (CP237) | Potency (CP238) | Potency (CP247) | Potency (CP250) | Potency (CP252)
